High-throughput results deposited in PubChem by National Center for Advancing Translational Sciences (NCATS).
Only some compounds are listed: those with a hit (about 9% of all), similar ones and a draw of the others.
HP1b binding inh: blocks HP1-beta chromodomain binding to methylated histone tails. P83916. AlphaScreen HP1-beta / biotin-H3K9me3 peptide binding. Potency, µM (series often up to 114 µM), actives largely listed as inhibitors. 390,000 compounds, 0.56% hits; further: nearly all actives have a fitted effect of over 70% in size
Target sequence (P83916 whole entry, looked up): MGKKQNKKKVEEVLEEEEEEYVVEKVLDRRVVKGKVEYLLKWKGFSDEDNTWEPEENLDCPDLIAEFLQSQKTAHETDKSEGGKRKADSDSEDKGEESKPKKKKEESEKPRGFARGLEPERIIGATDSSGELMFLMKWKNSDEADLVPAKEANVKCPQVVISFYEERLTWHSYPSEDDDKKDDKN
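Compound inhibition of the preformed complex between 50 nM HP1-beta and 50 nM biotinylated H3K9me3 peptide was read by AlphaScreen. Buffer was PBS pH 7.4 with 0.01% Tween-20. Incubations ran 30 min at room temperature, with 10 ug/mL donor/acceptor beads.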
G9a inh: G9a (human) methyltransferase inhibition; Potency, µM (series often up to 102 µM), actives largely listed as inhibitors; G9a H3K9 monomethylation, AlphaScreen, 2 h; 350,000 compounds, 8.8% hits; AID 504332; Q96KQ7; further: nearly all actives have a fitted effect of over 75% in size
Target sequence (Q96KQ7 913-1193 limits assumed): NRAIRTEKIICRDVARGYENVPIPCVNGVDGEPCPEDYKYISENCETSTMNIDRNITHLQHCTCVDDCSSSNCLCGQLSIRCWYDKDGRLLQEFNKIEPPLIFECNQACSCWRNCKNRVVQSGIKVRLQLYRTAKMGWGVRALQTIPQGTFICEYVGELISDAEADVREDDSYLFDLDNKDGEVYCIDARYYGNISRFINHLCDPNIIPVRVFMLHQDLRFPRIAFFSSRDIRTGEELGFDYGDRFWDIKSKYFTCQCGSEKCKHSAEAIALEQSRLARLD
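Signal arises when biotinylated H3K9 peptide, once monomethylated, bridges streptavidin donor and antibody-captured acceptor beads. Enzyme at 20 nM was preincubated 15 min with test compounds; peptide 500 nM and SAM 20 uM then reacted for 2 h.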
12-LOX inh: blocks human arachidonate 12S-lipoxygenase; P18054; purified 12hLO, xylenol orange hydroperoxide absorbance; AID 1671190; 580,000 compounds, 1.1% hits; Potency, µM (titrated, usually from 108 µM), most hits filed as inhibitors
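Purified human 12hLO (150 nM final) in 25 mM Hepes, 0.01% Triton X-100, pH 7.0 was preincubated 15 min at room temperature with compound. Then 40 uM arachidonic acid was added, 30 min. Hydroperoxide was read by Fe-XO absorbance ratio 573/405 nm.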
PLK1 PBD inh: inhibitors of human PLK1 polo-box domain binding | P53350 | Plk1 PBD binding of FITC phosphopeptide, fluorescence polarization | Potency, µM, actives largely listed as inhibitors | 360,000 compounds, 2.8% hits | AID 720504; further: series mostly up to about 57 µM; nearly all actives have a fitted effect of over 65% in size
BAZ2B block: BAZ2B (human) inhibition. Potency, µM (doses to about 114 µM), most hits filed as inhibitors. Q9UIF8. AlphaScreen BAZ2B-H3K14Ac peptide displacement. 360,000 compounds, 4.4% hits; further: nearly all actives have a fitted effect of over 60% in size
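Inhibition is scored as reduced AlphaScreen emission. The BAZ2B/b-H3(5-23)K14Ac complex (50 nM each) in PBS pH 7.4, 0.01% Tween-20 meets compound (up to 110 uM) for 30 min at RT before bead addition.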
JMJD2A Tudor: blocks the human JMJD2A Tudor domain. O75164. Potency, µM (titrated, usually from 114 µM), most hits filed as inhibitors. AlphaScreen JMJD2A-Tudor / H3K4me3 peptide binding. 390,000 compounds, 4.4% hits; further: nearly all actives have a fitted effect of over 50% in size
Hits are given with their value; – = inactive; ? = inconclusive; · = not tested or not shown; ! = a repeat was not active; [ ] = dose if it differs, or a comment. The call rests on the fitted dose curve; in most records, active means well fitted curve in the direction sought with a large enough effect; inconclusive means small, poorly fitted or top-dose-only effect, or another doubt; inactive means no such curve, though single readings can be large; an effect the other way counts as inactive or inconclusive.

SMILES	HP1b binding inh	G9a inh	12-LOX inh	PLK1 PBD inh	BAZ2B block	JMJD2A Tudor
Cc1ccc(S(=O)(=O)c2c(C)c(C)n(C3CCCC3)c2NC(=O)C2CCCO2)cc1 (configuration not stated)	·	·	–	·	·	·
CCOc1ccc2nc(NC(=O)c3cnc(C)cn3)sc2c1	–	45µM	–	–	–	–
COC(=O)C1=C(C)N(Cc2ccc(Br)cc2)C(=S)NC1c1cccc(Br)c1 (configuration not stated)	·	·	39.8µM	·	·	·
CC(C(=O)NC1CCCC1)n1c(C2CCCC2)nc2ccccc21 (configuration not stated)	·	·	–	–	·	·
COc1cc(CCC(=O)OCC(=O)NCc2ccc(Cl)cc2)cc(OC)c1OC	–	–[12.7 µM]	–	–	–	–
CC(=O)C1=C(O)C(=O)N(Cc2ccccc2)C1c1ccccc1F (configuration not stated)	–	?	–	–	–	–
CC(=O)N1CCCc2cc(S(=O)(=O)Nc3ccc(C)cc3C)ccc21	–	–	–	–	?	–
CCSc1nnc(-c2nn(Cc3ccccc3)c(=O)c3ccccc23)o1	·	·	–	·	·	·
Cc1[nH]c2ccccc2c1C(=O)N1CCN(S(=O)(=O)c2ccc(F)cc2)CC1	·	·	–	·	·	·
O=C1c2ccccc2NC(c2ccc(Cl)cc2Cl)N1Cc1ccccc1 (configuration not stated)	–	?	–	–	–	–
O=C1NC(=S)S/C1=C/c1ccc(OC(=O)c2ccco2)cc1	–	–	?	?	79µM	?
COc1ccc(C2Nc3ccccc3C(=O)N2O)cc1OC (configuration not stated)	–	10µM	?	–	–	?
O=C(CCN1C(=O)c2ccccc2C1=O)NCc1ccc(F)cc1	–	–	–	–	–	–
O=C1c2ccccc2C(=O)N1Cc1ccncc1	·	·	·	·	·	–
COc1ccc(C(=O)CSC2=NS(=O)(=O)c3cc(Cl)ccc3N2)cc1	–	56µM	?	–	–	–
O=C(Nc1ccc(N2CCOCC2)cc1)C1CCN(C(=O)OCc2ccccc2)CC1	–	40µM	–	–	–	–
Cc1ccc(CNC(=O)c2nccnc2C(=O)O)cc1	–	50.1µM	?	–	–	?
CC(=O)Nc1ccc(CN2CCC3(CC(C(C)C)=NO3)C2)cc1 (configuration not stated)	·	·	–[6.33 µM]	·	·	·
CCOC(=O)C1=CC[C@H]2c3c(c4ccccc4n3C)C[C@H]1N2C	–	–[0.501 µM]	–	–	–	–
CC1CCCCN1Cc1c(O)ccc2c(=O)c(-c3ccc(Cl)cc3)coc12 (configuration not stated)	–	–	–	–	–	79µM!
CCOC(=O)c1cc(CC)sc1NC(=O)CC1SC(N)=NC1=O (configuration not stated)	–	–	–	–	–	–
CCN(Cc1ccccc1)C(=O)C1CCN(Cc2sccc2C)CC1	?	8.9µM	?	–	–	2.8µM
COC(=O)CSc1nnc(-c2ccc(S(=O)(=O)N3CCCC3)cc2)o1	–	–	–	–	–	–
Cc1nn(CCC#N)c(C)c1[C@@H]1C=C[C@@H](NC(=O)Nc2ccccc2)C1	·	·	–	·	·	·
NS(=O)(=O)c1ccc(NC(=S)N2CCC(O)CC2)cc1	–	39.8µM	–	?	–	–
SMILES	HP1b binding inh	G9a inh	12-LOX inh	PLK1 PBD inh	BAZ2B block	JMJD2A Tudor
CCCCN1CC2([N+](=O)[O-])C=CC(=O)C([N+](=O)[O-])(C1)C2CC(=O)c1ccccc1 (configuration not stated)	–	45µM	–	–	–	–
CCNC(=O)O[C@@H]1CO[C@H]2[C@@H]1OC[C@@H]2NC(=S)Nc1ccc(N(C)C)cc1	·	·	112µM	·	·	·
O=C(N/N=C/C=C/c1ccco1)/C(=C/c1ccccc1)NC(=O)c1ccccc1	–	28µM	?	30µM	–	79µM
NC(=O)c1ccc(N=Cc2c(O)ccc3ccccc23)cc1	–	·	–	–	·	?
Cc1ccc(O)c(N=Nc2ccc(S(=O)(=O)N3CCOCC3)cc2)c1	?	–[12.7 µM]	–	–	8.9µM	14µM
S=c1[nH]nc(-c2cc3ccccc3o2)n1Cc1ccccc1	–	1.1µM	45µM	–	?	–
Cc1ccc2cc(C(c3nnnn3C(C)(C)C)N3CCCCCC3)c(=O)[nH]c2c1 (configuration not stated)	–	7.94µM	·	–	–	–
O=C(CCN1C(=O)COc2ccccc21)NCCN1CCN(c2ccccc2F)CC1	–	–	–	–	–	–
CCOc1ccc(CCNC(=O)CSC(=S)N2CCCC2)cc1OCC	–	40µM	–	–	–	?
CC1(Br)C(Sc2ccccc2[N+](=O)[O-])=Nc2ccccc21 (configuration not stated)	·	·	7.94µM	?	·	·
O=C(OCc1noc(-c2ccco2)n1)c1cncc(Br)c1	·	·	–	·	·	·
CCOC(=O)c1ccc(NC(=O)c2cccc(C)c2[N+](=O)[O-])cc1	–	–[0.501 µM]	?	–	–	–
Oc1ccc(NC(=S)N=Nc2c(O)[nH]c3ccc(Br)cc23)cc1	?	?	?	–	20µM	31.6µM
Cc1ccc(/C=N/NC(=O)Cn2nccc2C)o1	–	–[2.33 µM]	–	–	–	–
CCn1c(CCCOc2ccc(Cl)cc2Cl)nnc1SCC(=O)Nc1cccc(F)c1	–	–[2.33 µM]	–	–	–	–
Cc1cc(C(C)(C)C)ccc1OCCCCN1CCCC1	–	?	–	–	–	7.1µM
O=C(Cc1csc(Nc2nc(=S)[nH]c3ccccc23)n1)NCc1ccc(Cl)cc1	–	–	–	–	–	–
COc1ccccc1CNc1ccc(CNc2ncn[nH]2)cc1	–	–	–	–	?	?
O=C(O)c1cc(O)c2c(c1)C(=O)c1cc(O)cc(O)c1C2=O	–	–[12.7 µM]	?	?	50.1µM	?
Cc1ccc(C)c(NC(=O)CN(C)C(=O)CSCc2c(C)noc2C)c1	–	31.6µM	–	–	–	–
OCCN1CCN(CC(O)COCC2COc3ccccc3O2)CC1 (configuration not stated)	–	?	–	–	–	–
Cc1cccc(C)c1N(CC(=O)Nc1cc(Cl)ccc1Oc1ccccc1)S(C)(=O)=O	–	13µM	–	–	–	–
CCS(=O)(=O)c1ncc(Cl)c(C(=O)Nc2ccc(S(=O)(=O)N3CCC(C)CC3)cc2)n1	–	44.7µM	–	?	–	–
Cc1ccccc1N1CC(=O)N(c2ccccc2C)CC1=O	–	–	–	–	–	–
S=C(NCC1CCCO1)N1CCN(c2nc(-c3ccc(Cl)cc3)cs2)CC1 (configuration not stated)	?	?	–	?	35µM	?
COc1ccccc1NS(=O)(=O)c1cc(NC(=O)CNC(=O)c2ccccc2)ccc1C	–	–	–	–	–	–
O=C1NCc2ccccc2CC12CCCCN2CC1=CCCCC1 (configuration not stated)	·	·	–[6.33 µM]	·	·	·
Cc1nc2ccccn2c1C(=O)/C=C/c1ccc(F)cc1	–	–	–	–	–	–
CC(=O)Nc1cccc2cc(S(=O)(=O)O)ccc12	·	·	–	–	·	·
